An excerpt weighted towards active compounds, which were near 4.6% of everything screened.
DAX1 inh-1: DAX1 (NR0B1) inhibitors, primary screen, cell-based, HEK293, Gal4-DAX1, luciferase luminescence; Nuclear receptor subfamily 0 group B member 1 (Homo sapiens), P51843; inhibition, % at 6.75 µM; HEK293 Gal4-DAX1 luciferase reporter; hit rate 0.99% among 340,000;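 active means inhibition above the mean over all tested compounds plus 3 SD, cut at about 4.2% in these data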;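 further: 0% = DAX1-transfected cells with DMSO and 100% = empty-vector control cells with DMSO; inhibition shows as a rise in luminescence from relieved DAX1 repression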
Target sequence (P51843 207-470 limits assumed): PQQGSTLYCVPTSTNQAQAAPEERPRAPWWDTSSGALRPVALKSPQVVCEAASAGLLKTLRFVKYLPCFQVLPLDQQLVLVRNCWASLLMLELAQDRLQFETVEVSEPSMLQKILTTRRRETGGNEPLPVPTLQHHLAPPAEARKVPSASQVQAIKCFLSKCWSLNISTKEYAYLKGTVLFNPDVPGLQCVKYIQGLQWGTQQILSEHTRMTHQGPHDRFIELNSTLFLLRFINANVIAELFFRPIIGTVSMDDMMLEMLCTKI
Wee1 stabilizer: Wee1 degradation inhibitors, primary screen, cell-based, HeLa, Wee1K328M-luciferase, luminescence | AID 1321, 2008 | hit rate 1.2% among 220,000 | HeLa Luc-Wee1K328M stability; 100% = proteasome inhibitor MG132 effect | Wee1-like protein kinase (Homo sapiens), P30291 | reporter increase, % at 5 µM;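 active means activation above the mean of all tested compounds plus 3 SD, set per screening run, cut at about 8.8% in these data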;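 further: cells exposed to compound for 20 h before luminescence read; 0% = DMSO alone and 100% = MG132 at 30 µM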
hcDAF12 agonist: H. contortus DAF-12 nuclear receptor activators, primary screen, cell-based, luminescence, HEK293, lit1-tk-luc reporter; HEK293 hcDAF-12 lit1-tk-luc reporter; 0% DMSO, 100% Δ7-dafachronic acid; activation, % at 6.8 µM; hit rate 1.4% among 370,000;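 active means activation above the mean of all tested compounds plus 3 SD, cut at about 5.5% in these data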;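 further: 100% = response to 3 µM Δ7-dafachronic acid high control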
ssDAF12 agonist: S. stercoralis DAF-12 nuclear receptor activators, primary screen, cell-based, luminescence, HEK293, GRIP1 co-expression, lit1-tk-luc; Nuclear hormone receptor DAF-12 (Strongyloides stercoralis); HEK293 ssDAF-12/GRIP1 lit1-tk-luc reporter; % of 3 µM dafachronic acid response; activation, % at 6.8 µM; hit rate 1% among 370,000; AID 652126, 2013;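 active means activation above the mean over all tested compounds plus 3 SD, cut at about 0.9% in these data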;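 further: 0% = DMSO-only wells and 100% = 3 µM delta7-dafachronic acid wells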
hgDAF-12 ag: H. glycines DAF-12 receptor agonists, primary screen, cell-based, luminescence, HEK293, GAL4 fusion, UAS-luciferase; Nuclear hormone receptor DAF-12 (Heterodera glycines), GAL4 fusion; HEK293 GAL4-hgDAF12 UAS-luciferase reporter, agonist luminescence; normalized to butyrate control; activation, % at 6.8 µM; hit rate 1.8% among 370,000;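 active means activation above a cutoff set at the mean of all screened compounds plus 3 SD, cut at about 10% in these data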;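 further: 0% = DMSO wells and 100% = sodium butyrate wells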
DAX1 inh-2: DAX1 (NR0B1) inhibitors on StAR promoter, primary screen, cell-based, luminescence, SF-1 (NR5A1), full-length DAX-1; HEK293T StAR-luciferase reporter, SF-1/DAX-1 repression relief; inhibition, % at 6.8 µM; hit rate 1.1% among 370,000; AID 652010, 2013;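 active means inhibition above the mean over all tested compounds plus 3 SD, cut at about 3.6% in these data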;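 further: 0% = DAX-1 cells with DMSO and 100% = cells lacking DAX-1 with DMSO; higher inhibition means more luminescence from relief of DAX-1 repression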
Numbers without * were called inactive; x = not tested or not shown.

SMILES	DAX1 inh-1	Wee1 stabilizer	hcDAF12 agonist	ssDAF12 agonist	hgDAF-12 ag	DAX1 inh-2
CCCCc1c(-c2ccccc2OC)ncn1CCc1ccccc1Cl	x	x	0	-1	2	-2
Cc1ccc(S(=O)(=O)N(C)Cc2ccc(C(=O)N/N=C/c3ccc(OC(F)F)cc3)cc2)cc1	6.2*	6	-1	-1	-1	0
COC(=O)[C@]12C[C@H](CC(=O)NCCC(C)C)C(=O)N(Cc3ccc4c(c3)OCO4)C1=C[C@H](C(C)C)O[C@@H]2C1CC1	x	x	-1	-1	0	-1
CC(C)Oc1ccc(-c2csc(N3CCC(C(N)=O)CC3)n2)cc1	x	x	-3	-1	11*	x
O=C1C2CCCN2C(c2ccc(F)c(F)c2)N1c1cccc(Cl)c1 (centres undefined)	4.4*	0	-1	-1	0	-1
CN(C)/C=C/C(=O)/C=C/c1ccc(Cl)cc1	0	0	-1	-1	-5	0
CC(=O)c1sc2nsc(SCCN3CCOCC3)c2c1N	x	9.0*	0	-1	-1	0
CCOC(=O)C1=NOC2(C1)C(=O)Nc1c(Cl)cccc12 (centres undefined)	x	x	5.7*	0	5	0
NS(=O)(=O)c1ccc(NC(=O)Nc2ccc(Cl)cc2)cc1	0	-1	1	-2	12*	-1
O=C(OCc1ccccc1)c1cccc(-c2nnc(-c3ccccc3)o2)c1	0	0	0	-1	0	0
CC(C)CCN1CCC(CN2C(=O)C(=O)NC[C@@H]2CC(C)C)CC1	x	x	-1	-1	1	-1
C[C@@H]1/C=C/CC(=O)N[C@H](c2cccc(Br)c2)[C@H](C)/C=C/CC(=O)N[C@@H]1c1cccc(Br)c1	x	x	-4	-1	-2	-1
CCCC#Cc1ccc(CC[C@H]2O[C@H]3CC[C@@H](CO)O[C@H]3C[C@H]2NC(=O)CN2CCOCC2)cc1	x	x	1	-1	-2	0
N/C(Cc1cccs1)=N\OC(=O)COc1ccc(Cl)cc1Cl	1	-2	4	-1	13*	2
CCOC(=O)c1sc(NC(=O)c2cccnc2)nc1C	2	x	5.9*	-1	1	0
Cc1ccc(-c2nc(N=Nc3ccc(O)cc3)n[nH]2)cc1	-1	6	0	-2	11*	3
COc1ccc(C)cc1-n1nnnc1SCc1nc2ccccc2s1	0	0	5.9*	1.2*	6	1
CC1CCC2(CCC(=O)N2CCCOC(=O)c2ccccc2)CC1 (centres undefined)	x	x	1	-1	-1	1
COc1ccccc1CNC(=O)CSc1nnc2ccc(-c3cccnc3)nn12	4.4*	0	0	-1	-2	0
Cc1ccccc1CS(=O)(=O)Cc1ccc(C(=O)Nc2ccccc2C)o1	x	x	0	-1	3	0
CC(C)NC(=O)C1CC(=O)N(CCc2ccc(F)cc2)C1 (centres undefined)	-1	x	-2	-1	0	-1
Cc1c(C(=O)NCc2ccc(F)cc2)sc(=O)n1Cc1ccccc1F	x	x	-4	0	-1	-1
Cc1cccc(CNc2ncnc3ccc(-c4ccoc4)cc23)c1	1	x	-2	-1	2	0
Cc1ccc(-c2ocnc2C(=O)Nc2nc(C)cs2)cc1	5.4*	x	1	1.9*	4	2
CCOC(=O)C1=C[C@@H](C(C)(C)C)N(S(=O)(=O)c2ccc(C)cc2)[C@H]1c1cccc(Cl)c1	x	x	-2	-1	2	-4
SMILES	DAX1 inh-1	Wee1 stabilizer	hcDAF12 agonist	ssDAF12 agonist	hgDAF-12 ag	DAX1 inh-2
O=C(Nc1cccc(-c2nnc(-c3ccccc3)o2)c1)C1CC1	-1	3	-3	-2	4	0
O=C(N/N=C\c1cn[nH]c1-c1ccccc1)c1cccs1	4	-3	2	0	13*	2
O=C(CC1CCCC1)Nc1nnc(C2CC2)s1	4.6*	-1	0	-1	3	0
Oc1[nH]c2ccccc2c1N=Nc1ccccc1Cl	3	x	4	2.5*	7	2
O=C1C=C(Nc2ccccc2C(=O)O)c2ccccc2C1=O	0	-2	6.3*	0	1	0
Cc1cccc(C)c1NC(=O)C1c2ccccc2OCC(=O)N1CCc1ccccc1 (centres undefined)	x	x	2	0	1	0
CN(Cc1ccccc1)C(=O)c1csc([C@@H]2O[C@H](CO)[C@H](O)[C@H](O)[C@H]2O)n1	x	x	0	-2	6	0
N/C(=N\OC(=O)Cc1ccc(Cl)cc1)c1cccnc1	0	-2	x	x	x	x
COc1cccc(C(=O)O/N=C(\N)c2ccncc2)c1OC	2	2	1	-1	4	1
N#CCCN1CCN(S(=O)(=O)c2ccc(S(=O)(=O)NCc3ccccc3)cc2)CC1	5.4*	0	0	-2	-1	2
O=[N+]([O-])c1ccc(/C=N/N2CCN(Cc3ccccc3)CC2)cc1	-1	x	0	-2	2	0
O=C(NC(=S)N1CCN(C/C=C/c2ccccc2)CC1)c1ccco1	2	9.6*	0	-1	0	0
CN(C(=O)c1cccc(NC(=O)Cc2cccc(NC(=O)C3CCN(C(=O)C4CCCCC4)CC3)c2)c1)C1CCC1	-2	x	1	-2	0	-2
CC(C)CCN1C(Nc2ccccc2)=NC[C@@H]1CC(C)C	1	x	6.3*	0	1	-1
COc1cccc(C(=O)Nc2ccccc2NC(=O)c2cccc(OC)c2)c1	-2	x	-3	-2	1	-1
COc1ccc(NC(=O)NCCC2=CCCCC2)cc1	1	0	2	-1	12*	2
Cc1ccc(CN2CCC[C@]3(N[C@H](c4ccc(C(F)(F)F)cc4)[C@@H]4C(=O)N(Cc5ccccc5)C(=O)[C@@H]43)C2=O)cc1	0	x	-1	-2	-1	-1
Cc1ccc(-c2nc3c4ccccc4ccn3c2Cc2ccccc2C(F)(F)F)cc1	x	x	5	0.9*	2	1
O=c1oc2ccccc2cc1NCc1ccccc1O	4.2*	8.9*	2	0	9	1
COc1cc(OC)cc(-c2nc3ccccc3c(=O)n2OC(=O)c2ccccc2C)c1	-1	0	-1	-1	12*	0
C(/CCc1ccccc1)=N\Nc1nc2ccccc2[nH]1	1	0	5	1	8	1

Compound activity (PubChem)
